# Measured values from ChEMBL document CHEMBL3988442, “University of Dundee, Small-Polar-MMV Screening Library” (2021).
# Among all 69,000 compounds or so, about 950 (1.4%) showed an effect of 50% or more. The entries come from a sample that favours strong results as a whole.
# Test system: Mycobacterium tuberculosis
# Assay: Cornell M. t heat shock assay; also: in the data most compounds retested in dose-response had high values
# Format: functional, organism-based
# Design: dose or concentration left out as unconfirmed
row,Compound,Percent Effect [%]
1,CCCS(=O)(=O)N1CCCC(c2nc(-c3ccccc3)c[nH]2)C1 (stereo unspecified),97.89
2,Cc1cc(O)c(OCC(=O)/N=c2\[nH]c(C)c(C)s2)cn1,14.69
3,COCCN(CCOC)C(=O)c1cn(C(C)(C)C)c2ncccc12,20.52
4,CC(C)c1cc(C(=O)NCC2CCCN(C(C)C)C2)n(C)n1.Cl (stereo unspecified),-0.8268
5,Cc1ccc(C(=O)N2CCC3(CCCN(c4ncc(F)cn4)C3)C2)cn1.O=C(O)C(F)(F)F (stereo unspecified),10.32
6,Cn1ncc2ccc(C3CCCN(Cc4cccs4)C3)nc21 (stereo unspecified),13.99
7,CS(=O)(=O)N1C[C@@H]2CC[C@H](C1)N(C(=O)CCc1n[nH]c3c1CCCC3)C2,3.499
8,CCc1nc2ccccc2c(=O)n1CC1(O)CCNCC1.Cl,-1.704
9,CCOCc1cnc2n1CCN(C(=O)C1=CCCC1)C2C (stereo unspecified),-7.076
10,O=C(c1cc(-c2ccn(CC3CC3)n2)n2ccccc12)N1CCOCC1,104.4
11,CCc1noc(CS(=O)(=O)CC=C(C)C)n1,29.3
12,O=C(CN1CCCCCC1)NCc1cccnc1Oc1ccccc1,2.86
13,CCc1cc(CN2C[C@H]3CC[C@@H]2CN(C2Cc4ccccc4C2)C3)on1,30.93
14,c1cnnc(N2CCCC2CNc2nc3ccccc3o2)c1 (stereo unspecified),-7.44
15,COCCn1cc(C(=O)N2CCCC2c2cccc(F)c2)ccc1=O (stereo unspecified),-4.621
16,O=C(c1cscn1)N1CC[C@H]2C[C@H](c3nnc(C4CC4)o3)O[C@@H]2C1,27.2
17,CN(CCCc1cc(-c2ccc(F)cc2)n(C)n1)CC(N)=O,51.67
18,Cl.O=C(O)CC1CN(Cc2ccccc2)CCO1 (stereo unspecified),70.76
19,CC(C)c1cc(NCC(O)c2ccc(F)cc2)n2nccc2n1 (stereo unspecified),13.68

row,Compound,Percent Effect [%]
1,O=C(CC1CC1)N1C[C@@H]2CCN(c3cnccn3)C[C@@H]2C1.O=C(O)C(F)(F)F,-16.38
2,Cl.Cl.c1cnc(NCc2cncc3c2CCN(CC2CC2)C3)nc1,-5.572
3,Cc1nc(-c2ccc(Cl)cc2)n(CC(=O)NC(C)C)c(=O)c1CCO,47.89
4,CC(Cn1cccn1)NCc1csc(COc2ccccc2)n1 (stereo unspecified),96.83
5,Cl.c1cc(CNCc2ccc(Cn3cncn3)cc2)c2c(c1)OCCO2,-1.246
6,CC(C)CN1C[C@@H]2CN(C(=O)c3cccn3C)C[C@@H]2C1=O,1.08
7,Cc1cc(N2CCCC(c3nccnc3N(C)C)C2)ncn1 (stereo unspecified),-16.62
8,O=C(O)C(F)(F)F.O=C(c1cccs1)N1C[C@@H]2OCCN(CC3CCCO3)[C@@H]2C1 (stereo partly specified),-25.16
9,O=C(O)C(F)(F)F.O=C(c1ccno1)N1CCc2ncnc(-c3ccncc3)c2CC1,1.058
10,CC(C)n1c2ccccc2c2c1cc(C(=O)O)n2C(=O)N(C)C,64.45
11,CC(C)CN1C[C@H](COCc2ccccc2)Oc2ncccc2C1=O,61.32
12,O=C(O)C(F)(F)F.O=C(c1ccc[nH]1)N1CCCn2c(CNC3CCC3)nnc2C1,92.9
13,O=C(O)C(F)(F)F.O=C(O)C(F)(F)F.c1csc(CN2CCC3(CC2)CCN(CC2CC2)CC3)n1,-18.7
14,CCn1nc(C)c2nc(C)nc(NC3CCCC3)c21,69.93
15,O=C(Nc1ccc(N2CCCCC2)nc1)N1CCc2sccc2C1,18.45
16,CC(C)[C@H](N)C(=O)N1CCCC(C2=Nc3ccccc3S(=O)(=O)N2)C1.Cl (stereo partly specified),13.38
17,O=C(C1CCCc2[nH]ncc21)N1CCCC2(C1)OCCO2 (stereo unspecified),10.11
18,CN(C)C(=O)c1cn2cc(-c3ccccc3Cl)n(CC3CC3)c(=O)c2n1,22.72
19,COCC1CN(c2ccc(C)nn2)Cc2cnn(C)c21.O=C(O)C(F)(F)F.O=C(O)C(F)(F)F (stereo unspecified),33.23

row,Compound,Percent Effect [%]
1,COCCOc1ccc(NC(=O)C2CC(=O)N(C)C2)cn1 (stereo unspecified),4.167
2,CC1(C)Cc2cc(-c3cncn3CCNC3CCS(=O)(=O)C3)ccc2O1.Cl (stereo unspecified),8.949
3,CC(=O)N1CCC12CCN(Cc1ccco1)CC2.O=C(O)C(F)(F)F,-13.47
4,COc1cccc(CN(C)Cc2ccccc2C#N)c1OC,-6.46
5,Cl.NCC1CCC(c2c(C(=O)NCCO)sc3ccccc23)CC1 (stereo unspecified),85.23
6,O=C(O)C(F)(F)F.O=C(O)C(F)(F)F.O=C(O)C(F)(F)F.c1cncc(COCc2cncc3c2CCN(Cc2ccoc2)C3)c1,2.729
7,Cc1cccc(CN2C(=O)C[C@H]3[C@@H]2CCN3Cc2ccco2)n1.O=C(O)C(F)(F)F.O=C(O)C(F)(F)F,-4.137
8,Cc1cc(C2CCCN(CC(=O)Nc3nc4c(s3)CCC4)C2)n[nH]1 (stereo unspecified),104
9,Cc1ncc2c(n1)CN(CCCc1ccccc1)CC2,3.621
10,O=C(c1ccc(-c2cccc3c2CCNC3)o1)N1CCOCC1,23.74
11,CS(=O)(=O)Cc1ccccc1NCc1cc(Cl)ccc1Cl,-12.17
12,Cc1cc(C)n(-c2cncc(NCCNC(=O)C(C)C)n2)n1,-20.98
13,O=C(O)C(F)(F)F.O=C(c1ccc[nH]1)N1CCc2c(COCC3CC3)cncc2C1,-0.4009
14,COc1cc(C(=O)Nc2nc(C)no2)ccc1OC1CCCC1,-1.479
15,Cc1ccc(C(=O)N2CC[C@@H]3CN(C4CCOCC4)CCO[C@@H]3C2)o1.O=C(O)C(F)(F)F,5.788
16,Cc1noc([C@]23COC[C@H]2CN(C(=O)CN(C)C)C3)n1.O=C(O)C(F)(F)F,15.78
17,COCC(=O)NCc1nn(CCN2CCCC2)c(=O)c2ccccc12,-7.005
18,Cn1cc(C2CC(=O)NC23CCN(Cc2cccc(F)c2)CC3)cn1.O=C(O)C(F)(F)F (stereo unspecified),-23.11
